Compounds without any hit were thinned out: in the full panel of roughly 83,000, 20% have a hit.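 Each cell line was grown in a 96-well plate and treated with one concentration of compound for 48 hours. Values below 10 were considered active.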 Unmarked numbers belong to inactive results. Active and inactive are the calls of the source.
Experiments:
Test in all cases: NCI-60 one-dose screen, 48 h (100 = growth as untreated, 0 = no growth, -100 = all killed)
Settings in all cases: 10 µM unless noted
[1] = tested on: HCT-15 colon
[2] = tested on: HT29 colon
[3] = tested on: SNB-75 CNS
[4] = tested on: SNB-19 CNS
[5] = tested on: U251 CNS
[6] = tested on: PC-3 prostate
[7] = tested on: SK-MEL-5 melanoma
[8] = tested on: UACC-62 melanoma
[9] = tested on: LOX IMVI melanoma
[10] = tested on: SK-MEL-28 melanoma
[11] = tested on: SK-MEL-2 melanoma
[12] = tested on: EKVX NSCLC
[13] = tested on: SN12C renal
[14] = tested on: UO-31 renal
[15] = tested on: TK-10 renal
[16] = tested on: ACHN renal
[17] = tested on: CAKI-1 renal
[18] = tested on: A498 renal
[19] = tested on: CCRF-CEM leukemia
[20] = tested on: MOLT-4 leukemia

| SMILES | growth [1] | growth [2] | growth [3] | growth [4] | growth [5] | growth [6] | growth [7] | growth [8] | growth [9] | growth [10] | growth [11] | growth [12] | growth [13] | growth [14] | growth [15] | growth [16] | growth [17] | growth [18] | growth [19] | growth [20] |
| --- | --- | --- | --- | --- | --- | --- | --- | --- | --- | --- | --- | --- | --- | --- | --- | --- | --- | --- | --- | --- |
| O=C(Nc1cccc(-n2ccc3c(NC(=O)c4ccccc4)nccc32)c1)c1ccc(N2CCOCC2)c(C(F)(F)F)c1 | 14.1% | 2.15% (active) | -12.5% (active) | 43.3% | 15.5% | 23.7% | -68.6% (active) | 40.1% | 9.86% (active) | 32.8% | 13.4% | 45.5% | 34% | 5% (active) | 6.82% (active) | 24.2% | 14.8% | 21.9% | 15.7% | 17.4% |
| C=CC(=O)N1CN(C(=O)C=C)CN(C(=O)C=C)C1 | 3.65% (active) | 26.2% | 60% | 107% | 88.9% | 90.8% | 71.5% | 74.3% | 71.4% | 72.7% | 110% | 108% | 95.2% | 55.2% | -11.4% (active) | 22.4% | 3.54% (active) | 106% | 10.1% | 23.4% |
| Clc1ccc(-c2nc(-c3cccs3)no2)cc1 | 106% | 96% | 88.6% | 105% | 84.6% | 84.4% | 87.9% | 88.1% | 94.7% | 112% | 103% | 85.4% | 100% | 71.3% | 74.6% | 101% | 99.5% | 108% | 91.9% | 96.3% |
| COC(=O)OC1C(O[C@H]2C[C@H]3[C@@H]4CC=C5C[C@@H](O)CC[C@]5(C)[C@H]4CC[C@]3(C)[C@H]2[C@H](C)C(=O)CCC(C)C)OCC(O)C1OC1OCC(O)C(O)C1OC(=O)c1ccc(OC)cc1 (stereo not given in full) | -40.9% (active) | 4.87% (active) | 0.635% (active) | 8.46% (active) | -18.5% (active) | -18.8% (active) | -71.5% (active) | -29% (active) | -38.7% (active) | -55.3% (active) | -46.1% (active) | 14.3% | 43.4% | -40.4% (active) | 0.902% (active) | 31.6% | -16.6% (active) | -74% (active) | -25.9% (active) | -36.5% (active) |
| O=c1c2cc(Cl)ccc2oc2ccc(OCCCCCN3CCCCC3)cc12 | -14.7% (active) | -27.9% (active) | 102% | 77.5% | 46% | 69.1% | -26.2% (active) | -52.7% (active) | -6.06% (active) | 12% | 64.8% | 70.3% | 65.1% | 60.7% | 69.2% | 94.8% | 70.8% | 75.6% | 39.8% | 25.2% |
| CCCCn1cnc2c(SCc3ccc([N+](=O)[O-])cc3)nc(N)nc21 | 88.2% | 98.6% | 95.7% | 86% | 90.6% | 89.8% | 85.8% | 80.4% | 88% | 117% | 91.5% | 103% | 87% | 65.2% | 85% | 87.5% | 87.7% | 86.3% | 86.3% | 24.3% |
| CN(C)CCCn1c(=O)c2cc([N+](=O)[O-])ccc2c2cnc3[nH]ccc3c21 | 48% | 16.2% | 49.5% | 53.5% | 57.4% | 48.4% | 69.4% | 74.6% | 38.5% | 104% | 53.7% | 62.2% | 47% | 33.1% | 50.5% | 27.9% | 79.5% | 39.5% | -26.4% (active) | 8.62% (active) |
| COc1cccc(-c2nc3sccn3c2-c2ccnc(NCCN3CCCNS3(=O)=O)n2)c1 | 97.1% | 45.2% | 88.4% | 127% | 112% | 94.4% | 80.8% | 9.99% (active) | 35% | 44.1% | 86.3% | 110% | 60.8% | 70.7% | 115% | 48.4% | 44.6% | 108% | 68.1% | 87.5% |
| COc1ccc(-n2c(COc3ccc(F)cc3)n[nH]c2=S)cc1 | 114% | 103% | 97.7% | 106% | 97.4% | 154% | 105% | 98.6% | 104% | 127% | 33.1% | 107% | 84.4% | 107% | 101% | 99.7% | 104% | 108% | 143% | 114% |
| O=C1C(Cl)=C(Nc2cccc3ccccc23)C(=O)c2ccccc21 | 70% | 90.3% | 81.6% | 92.6% | 75.6% | 43% | 60.9% | 55.1% | 32.7% | 91.4% | 79.1% | 74.4% | 80.1% | 58.5% | 95.4% | 68.2% | 25.4% | 77.5% | 65.4% | 64.9% |
| CN1C(=O)N(C)C2C1NN=c1s/c(=C\c3ccsc3)c(=O)n12 (stereo not given) | 24.7% | 9.4% (active) | -7.65% (active) | 39.6% | 30.6% | 38.5% | 41.6% | 28.3% | 37.7% | 67.8% | 56.4% | 65.8% | 58.8% | 56% | 76.8% | 47% | 35.7% | 7.47% (active) | 28.8% | 49.7% |
| CC(=O)NC1C(O[C@H]2C[C@H]3[C@@H]4CC=C5C[C@@H](O)CC[C@]5(C)[C@H]4CC[C@]3(C)[C@H]2[C@H](C)C(=O)CCC(C)C)OCC(O)C1O (stereo not given in full) | 30.5% | 36.8% | 37.8% | 57.5% | 28% | 26.5% | 24.8% | -20.3% (active) | 27.2% | -14.3% (active) | -15.9% (active) | 46.3% | 89.6% | 1.5% (active) | 60.4% | 44.3% | 30.2% | -20.3% (active) | 11.5% | -8.22% (active) |
| CC1(C)CC(=O)c2cc3c(N)c(C(=O)Nc4ccc(Cl)cc4)sc3nc2C1 | 108% | 96.4% | 114% | 114% | 103% | 105% | 96% | 105% | 109% | 118% | 101% | 93.2% | 110% | 109% | 95.2% | 117% | 134% | 75.6% | 97.2% | 104% |
| CCCCCCCCCCCCCCCC1=NC(C)(C)CN1C(C)C | -63.5% (active) | -50% (active) | -13.4% (active) | 42.6% | -67% (active) | -41.4% (active) | -86.1% (active) | -75.5% (active) | -79.4% (active) | -80% (active) | -67.9% (active) | 5.51% (active) | -36.3% (active) | -57.5% (active) | -74.2% (active) | -58.3% (active) | -45.4% (active) | 63.4% | -56.3% (active) | -59.8% (active) |
| CCOC(=O)c1ccc2c(c1)nc(-c1ccc(Cl)cc1)n2-c1cc(C(C)(C)C)[nH]n1 | 20.2% | 18.5% | 18.2% | 48% | 33.6% | 48.7% | 0.494% (active) | 25.5% | 27.8% | 36.2% | 38.7% | 47.6% | 60.5% | 36.3% | 84.9% | 35.8% | 25.5% | 45.3% | 22.3% | 9.68% (active) |
